ALDH1A1 block = inhibitors of human aldehyde dehydrogenase 1A1; P00352; Purified ALDH1A1, NADH fluorescence, propionaldehyde substrate; Potency, µM (highest dose often 75.3 µM), usual class: inhibitors; hit rate 7.3% among 220,000
Target sequence (P00352 whole entry, looked up): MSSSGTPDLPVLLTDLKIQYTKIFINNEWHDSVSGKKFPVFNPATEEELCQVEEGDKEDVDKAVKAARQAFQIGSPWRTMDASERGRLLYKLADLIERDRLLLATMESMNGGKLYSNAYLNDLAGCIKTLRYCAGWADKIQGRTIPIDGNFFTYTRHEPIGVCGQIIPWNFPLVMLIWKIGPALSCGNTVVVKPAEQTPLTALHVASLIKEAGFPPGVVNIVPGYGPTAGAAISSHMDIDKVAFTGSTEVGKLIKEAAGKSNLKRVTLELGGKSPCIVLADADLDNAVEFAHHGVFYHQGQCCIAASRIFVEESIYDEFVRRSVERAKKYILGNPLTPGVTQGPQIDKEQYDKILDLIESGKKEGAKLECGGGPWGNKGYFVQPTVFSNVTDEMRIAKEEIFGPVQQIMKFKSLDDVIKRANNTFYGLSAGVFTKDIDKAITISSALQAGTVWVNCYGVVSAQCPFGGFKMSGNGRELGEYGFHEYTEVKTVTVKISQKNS
HTT cytoprotect = protects HTT-Q103 PC12 cells, measured by ATP; hit rate 0.14% among 230,000; PC12 HTT-Q103 induced, cytoprotection, ATP luminescence, 40 h; Potency, µM (series often up to 56.4 µM), actives largely listed as activators; active means well fitted curve in the direction sought with a large enough effect; inconclusive means small, poorly fitted or top-dose-only effect, or another doubt; inactive means no such curve, though single readings can be large; an effect the other way counts as inactive or inconclusive; further: nearly all actives have a fitted effect of over 45% in size
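PC12 cells stably carrying ecdysone-inducible Htt exon 1 (Q103)–GFP were induced with 100 nM tebufenozide (final) alongside library compounds in a dose series. Cytoprotection was scored as retained ATP by ATPlite luminescence.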
HttQ103 aggreg = mutant huntingtin aggregation inhibition; PC12 HttQ103-GFP aggregates, Acumen cytometry, 40 h; Potency, µM (series often up to 46.1 µM), most hits filed as inhibitors; hit rate 1.1% among 220,000; active means well fitted curve in the direction sought with a large enough effect; inconclusive means small, poorly fitted or top-dose-only effect, or another doubt; inactive means no such curve, though single readings can be large; an effect the other way counts as inactive or inconclusive; further: nearly all actives have a fitted effect of over 60% in size
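Ecdysone-promoter PC12 model expressing HTT exon 1 Q103 fused to GFP, induced by tebufenozide at 100 nM final. Compounds titrated; aggregates sized 1–25 µm scored on a 488 nm laser cytometer.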
JMJD2E inh = JMJD2E (human) inhibition. B2RXH2. JMJD2E catalytic domain, FDH-coupled NADH fluorescence (FDH is formaldehyde dehydrogenase). Potency, µM (doses to about 57.1 µM), usual class: inhibitors. hit rate 1.6% among 230,000. AID 2147; further: nearly all actives have a fitted effect of over 50% in size
HPGD block = HPGD (human) dehydrogenase inhibition. purified HPGD, NADH fluorescence kinetic, PGE2 substrate. P15428. Potency, µM, actives largely listed as inhibitors. hit rate 4.3% among 150,000. AID 894
Target sequence (P15428 whole entry, looked up): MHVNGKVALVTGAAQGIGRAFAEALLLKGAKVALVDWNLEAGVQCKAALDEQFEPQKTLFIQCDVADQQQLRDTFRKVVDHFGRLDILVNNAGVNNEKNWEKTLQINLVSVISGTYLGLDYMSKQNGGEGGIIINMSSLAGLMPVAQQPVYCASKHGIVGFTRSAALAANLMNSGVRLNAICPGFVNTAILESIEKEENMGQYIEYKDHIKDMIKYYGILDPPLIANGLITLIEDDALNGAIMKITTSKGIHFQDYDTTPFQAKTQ
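NADH formation kinetics: reaction with 30 uM PGE2 and 1 mM NAD+ (final), 20 nM enzyme, Tris-HCl pH 8 with Tween 20, after 15 min compound preincubation at room temperature. Fluorescence change, last versus first of five reads.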
Lamin A splicing = modulators of lamin A splicing | HeLa LMNA splicing GFP/RFP minigene ratio, 48 h | Potency, µM (doses to about 46.1 µM), most hits filed as inhibitors | hit rate 0.01% among 200,000; active means well fitted inhibition curve with a large enough effect in the signal ratio, with a control signal flat, not every such curve was filed as active; inconclusive means small, poorly fitted or top-dose-only effect, or effect the other way, or a change in a side signal; the % refers to the signal ratio
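Read-out is the ratio of GFP to DsRed2 object intensity, acquired by 488 nm laser-scanning cytometry on HeLa lamin A-EGFP minigene reporter cells. Compound incubation 48 hrs at 37 °C in Opti-MEM with 2% FBS; DMSO 0.5% final.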
Large screens that a line does not name were inactive. An excerpt weighted towards active compounds, which were near 9.2% of everything screened. Unless noted, the call rests on the fitted dose curve; in most records, active means well fitted inhibition curve with a large enough effect (not every such curve was filed as active); inconclusive means small, poorly fitted or top-dose-only effect, or another doubt; inactive means no such curve, though single readings can be large or run the other way.

C/C(=C\c1ccccc1)CN1CCC(C(=O)N2CCC(C)CC2)CC1	ALDH1A1 block 35.5µM, JMJD2E inh inconclusive
O=Cc1ccc(-n2cccn2)cc1	ALDH1A1 block inconclusive, JMJD2E inh 14µM (no result: HPGD block, Lamin A splicing)
O=C(CCCn1c(=S)[nH]c2ccccc2c1=O)N1CCCCC1	ALDH1A1 block inconclusive, HPGD block 10µM
O=C(Nc1ccccc1)Nc1ncc([N+](=O)[O-])s1	ALDH1A1 block inconclusive, HttQ103 aggreg 11µM, Lamin A splicing inconclusive (no result: HPGD block)
COc1cc(C(=O)NC2CCN(Cc3nnnn3Cc3cccs3)CC2)cc(OC)c1OC	ALDH1A1 block 8.91µM
O=C(/C=C/c1cccc([N+](=O)[O-])c1)NC(=S)Nc1ccc(CN2CCOCC2)cc1	ALDH1A1 block 3.16µM
COCCNc1nnc(SCC(=O)NNC(=O)c2ccccc2)s1	none (no result: HPGD block, Lamin A splicing)
Cc1ccc2nc(-c3ccsc3)c(NC3CCCC3)n2c1	ALDH1A1 block inconclusive, JMJD2E inh inconclusive (no result: HPGD block)
C/C(=N\NC(=O)c1ccc(CN2CCOCC2)cc1)c1cccc([N+](=O)[O-])c1	ALDH1A1 block 18.9µM, Lamin A splicing inconclusive
CSc1ccccc1NC(=S)Nc1ccccc1C(F)(F)F	none
Cc1cccc(Nc2nnc(SCC(=O)NC3CCCc4ccccc43)s2)c1C (stereo not given)	HPGD block inconclusive, Lamin A splicing inconclusive
S=C(Nc1ccc(Nc2ccccc2)cc1)NC1CCCCCC1	Lamin A splicing inconclusive (no result: HPGD block)
Cc1nc(-c2ccccc2)sc1C(=O)/C=C/c1ccc(Cl)cc1	ALDH1A1 block 3.16µM, Lamin A splicing inconclusive
N#Cc1cc(Oc2cccc3cccnc23)c(-n2nnc3ccccc32)cc1C#N	JMJD2E inh 31.6µM, Lamin A splicing inconclusive (no result: HPGD block)
CN(C)c1ccc(-c2cncnc2NCc2cccnc2)cc1	none (no result: HttQ103 aggreg, JMJD2E inh, HPGD block)
Cc1ccc(CCNC(=O)C2CCCN(C(=O)c3cc4sccc4n3C)C2)cc1 (stereo not given)	ALDH1A1 block 8.9µM, Lamin A splicing inconclusive
O=C(COC(=O)C1CCN(/C=C/C(=O)C(F)(F)F)CC1)Nc1cccc(F)c1	ALDH1A1 block inconclusive
Cc1noc(C)c1CSc1nnc(-c2ccccc2)n1N	ALDH1A1 block 10µM, HPGD block 20µM
COc1cc(/C=C2\SC(=S)NC2=O)ccc1OS(=O)(=O)c1ccccc1	ALDH1A1 block 6.3µM, HttQ103 aggreg inconclusive, HPGD block 8.9µM, Lamin A splicing inconclusive
S=c1[nH]nc(-c2ccc(Br)o2)n1Cc1ccccc1	ALDH1A1 block 1.4µM, HPGD block 28µM, Lamin A splicing inconclusive
COc1ccc(Cl)cc1NC(=O)c1cc(-c2ccccc2O)n[nH]1	HPGD block 1.41µM, Lamin A splicing inconclusive (no result: HTT cytoprotect)
Cc1nc(Nc2ncc(C(=O)Nc3c(C)cccc3Cl)s2)cc(N2CCN(CCO)CC2)n1	HttQ103 aggreg inconclusive (no result: ALDH1A1 block, JMJD2E inh, HPGD block, Lamin A splicing)
O=C(CSc1nc2ncc(Br)cc2[nH]1)c1ccc([N+](=O)[O-])cc1	ALDH1A1 block inconclusive, HPGD block 8.9µM
CCN(CC)C(=N)N1c2ccccc2CCC1C (stereo not given)	none (no result: HPGD block, Lamin A splicing)
Cc1cc(C)c2c(NC(=O)CCl)nn(C)c2n1	ALDH1A1 block inconclusive, HttQ103 aggreg inconclusive, JMJD2E inh inconclusive (no result: HPGD block)
CCn1c2ccccc2c2nnc(N3CCN(c4cccc(Cl)c4)CC3)nc21	none (no result: ALDH1A1 block, HTT cytoprotect, HttQ103 aggreg, JMJD2E inh, HPGD block)
CCCCNS(=O)(=O)c1ccc(OC)c(Cl)c1Cl	ALDH1A1 block inconclusive
Cc1c(Cl)cccc1NC(=O)c1cc(-c2ccccc2O)n[nH]1	HPGD block 12.6µM, Lamin A splicing inconclusive
O=c1c(Cl)c(Cl)cnn1Cc1nnc(-c2ccc(Cl)cc2)o1	ALDH1A1 block 8.9µM, HttQ103 aggreg inconclusive, Lamin A splicing inconclusive (no result: HPGD block)
Cn1cccc1CC(=O)N/N=C/c1ccc(Cl)c([N+](=O)[O-])c1	none (no result: ALDH1A1 block, HPGD block, Lamin A splicing)
O=C(NCc1ccco1)/C(=C/c1ccco1)NC(=O)c1ccc(Br)o1	ALDH1A1 block inconclusive
CC[C@H]1C(c2cccc(Cl)c2)=NN(c2ccccc2)[C@@H]1CO	ALDH1A1 block inconclusive, HPGD block inconclusive (no result: HttQ103 aggreg, JMJD2E inh, Lamin A splicing)
Cc1ccc(C(=O)c2c[nH]c(C(=O)NCc3cccnc3)c2)cc1	ALDH1A1 block inconclusive, HttQ103 aggreg inconclusive, HPGD block 25µM, Lamin A splicing inconclusive
COc1ccc(OC)c(N(CC(=O)Nc2cccnc2)S(=O)(=O)c2ccccc2)c1	HPGD block 7.94µM
COc1ccccc1-c1ccc2ncnc(NCc3cnc(C)cn3)c2c1	Lamin A splicing inconclusive (no result: HttQ103 aggreg, JMJD2E inh, HPGD block)
CC(C)CC(=O)Nc1nc(=S)ss1	ALDH1A1 block 3.5µM, HPGD block 14µM
Cc1cccc(-n2c(CNC(=O)c3ccc(S(=O)(=O)N(C)C)cc3)nnc2SCC(=O)Nc2ccc(F)cc2)c1	ALDH1A1 block 0.447µM
CCc1cnc2c(c1SCC(=O)Nc1ccc(C(=O)OC)cc1)c(=O)n(C)c(=O)n2C	none (no result: ALDH1A1 block, HTT cytoprotect, HttQ103 aggreg, JMJD2E inh, HPGD block)
O=C(NCc1n[nH]c(=S)n1Cc1ccccc1)c1ccc(Cl)cc1Cl	ALDH1A1 block 22µM, HTT cytoprotect inconclusive (no result: HPGD block, Lamin A splicing)
CCCCCC(=O)Nc1nc(C)c(-c2csc(Nc3ccccc3OC)n2)s1	ALDH1A1 block inconclusive, HPGD block inconclusive
COc1cc(/C=C2/C(=N)N3OC(C)=CC3=NC2=O)ccc1OC(=O)c1ccco1	ALDH1A1 block 5.6µM (no result: HPGD block)
COC(=O)CCC(=O)OC1(C)C(=O)C2=CN(CCCOC(C)C)C(c3ccc(OC)cc3)=CC2=C(Br)C1=O (stereo not given)	JMJD2E inh 4.47µM (no result: ALDH1A1 block, HPGD block, Lamin A splicing)
Cc1ccc(S(=O)(=O)N2C(=O)C(C)SC2=Nc2ccccc2)cc1 (stereo not given)	ALDH1A1 block inconclusive
Cc1ccc(-c2nnc(Cc3ccc(Cl)cc3)o2)cc1	none
CCCCNC(=O)Cn1cnc2c(cnn2-c2ccc(C)c(C)c2)c1=O	Lamin A splicing inconclusive
COc1cc([C@H](O)C(=O)O)ccc1O	none (no result: ALDH1A1 block, HttQ103 aggreg, JMJD2E inh, HPGD block, Lamin A splicing)
COCC(=O)N1CCC2(CC1)CCN(c1cccc(-c3ccccc3)c1)CC2	HTT cytoprotect inconclusive (no result: HttQ103 aggreg, JMJD2E inh, Lamin A splicing)
COC(=O)c1c(NC(=O)COC(=O)CNC(=O)c2ccco2)sc(C)c1C	ALDH1A1 block inconclusive, Lamin A splicing inconclusive
COc1ccc(C(=O)CSc2n[nH]c(-c3ccco3)n2)cc1	HPGD block 3.5µM
O=C(NCc1cccs1)c1nc2c(nnn2Cc2ccccc2Cl)c(=O)[nH]1	HttQ103 aggreg inconclusive, HPGD block 6.3µM, Lamin A splicing inconclusive

Compound activity (PubChem BioAssay)
